From the supplement of paper PMC10981050
“And” between values parts separate entries of the source, which are not always exact repeats. Identical values can stand only once. Counter-ions that a name gives are not always drawn.

Tests used:
Experiment in all cases: cell viability relative to vehicle control; higher = less cytotoxic
Details in all cases: 10 µM
K562 = test system: K562
In short: (§1)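 After removal of identity-inconsistent compounds, the Selleck bioactive, kinase and epigenetic probe libraries were screened on CRISPR-edited mutant clones and isogenic wild-type clones of four leukaemia lines. Plates were 384-well, each well holding 2000 cells in 50 µL medium and receiving a single 10 µM acoustically dispensed dose. CellTiter-Glo luminescence was read 48 h later, after the supernatant was taken off. Genedata Screener was used to express viability as percent of the on-plate vehicle control.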

MARIMO = test system: MARIMO
In short: as §1

MOLM14 = test system: MOLM14
In short: as §1

OCI-AML2 = test system: OCI-AML2
In short: as §1

| Compound | cell viability (K562; SRSF2 genotype: SRSF2 P95H/wt) | cell viability (K562; SRSF2 genotype: SRSF2 wt/wt) | cell viability (MARIMO; SRSF2 genotype: SRSF2 P95H/wt) | cell viability (MARIMO; SRSF2 genotype: SRSF2 wt/wt) | cell viability (MOLM14; SRSF2 genotype: SRSF2 P95H/wt) | cell viability (MOLM14; SRSF2 genotype: SRSF2 wt/wt) | cell viability (OCI-AML2; SRSF2 genotype: P95H/wt) | cell viability (OCI-AML2; SRSF2 genotype: wt/wt) |
| --- | --- | --- | --- | --- | --- | --- | --- | --- |
| COc1ccc(-c2cc(=O)c3c(O)cc(O)cc3o2)cc1O [Diosmetin (Luteolin 4-methyl ether)] | 86.7% and 96.9% | 83.9% | 105% | 121% | 50.9% | 53.6% | 81% | 74.6% |
| O=C1C=C2C=C[C@@H](O)[C@H](O)[C@H]2O1 [Griffonilide] | 101% | 96.4% | 98.7% | 104% | 99.3% | 97.2% | 103% | 100% |
| C=C[C@@H]1C[C@]1(NC(=O)[C@@H]1C[C@@H]2CN1C(=O)[C@H](C(C)(C)C)NC(=O)O[C@@H]1C[C@H]1CCCCCc1nc3ccc(OC)cc3nc1O2)C(=O)NS(=O)(=O)C1CC1 [Grazoprevir] | 96.2% and 101% | 93.4% | 115% | 123% | 111% | 105% | 116% | 115% |
| CCc1ccc(/C=C2/SC(=S)NC2=O)cc1 | 106% and 101% | 102% | 100% | 108% | 105% | 104% | 91% | 91.2% |
| CCc1cc2c(cc1N1CCC(N3CCOCC3)CC1)C(C)(C)c1[nH]c3cc(C#N)ccc3c1C2=O | 91.7% and 98.6% | 105% | 63.9% | 86.3% | 66.7% | 80.5% | 71.7% | 52.2% |
| C[C@H](CCC(=O)O)[C@H]1CC[C@H]2[C@@H]3[C@H](O)C[C@@H]4C[C@H](O)CC[C@]4(C)[C@H]3CC[C@]12C [Chenodeoxycholic acid] | 97.4% and 101% | 99.7% | 104% | 108% | 100% | 101% | 98.4% | 106% |
| N#CC1(c2ccc(NC(=O)c3cccnc3NCc3ccncc3)cc2)CCCC1 [Apatinib mesylate] | 79.4% and 87.5% | 81.8% | 77.7% | 86.2% | 45.8% | 42.6% | 68.4% | 62.5% |
| C[C@]12C=CC(=O)C=C1CC[C@@H]1[C@@H]2[C@@H](O)C[C@@]2(C)[C@H]1CC[C@]2(O)C(=O)CO [Prednisolone] | 105% and 98.9% | 106% | 101% | 103% | 98.5% | 96.3% | 91.1% | 111% |
| CCOC(=O)OC(C)OC1=C(C(=O)Nc2ccccn2)N(C)S(=O)(=O)c2ccccc21 (stereo unspecified) [Ampiroxicam] | 96.8% and 104% | 92.4% | 101% | 95.9% | 93% | 95.9% | 104% | 96% |
| COc1cc(CO)cc(OC)c1O [4-Hydroxy-3,5-dimethoxybenzyl alcohol] | 106% and 98.2% | 100% | 102% | 107% | 99.7% | 102% | 108% | 105% |
| OC[C@H]1O[C@H](O[C@H]2O[C@H](CO)[C@@H](O)[C@H](O)[C@H]2O)[C@H](O)[C@@H](O)[C@@H]1O [D-(+)-Trehalose dihydrate] | 103% and 99.5% | 102% | 106% | 111% | 104% | 108% | 105% | 108% |
| O=S(=O)(c1ccc2c(c1)C(=NO)c1cc(S(=O)(=O)N3CCCCC3)ccc1-2)N1CCCCC1 | 0.51% and 0.55% | 0.51% | 3.1% | 0.51% | 0.31% | 30.1% | 0.87% | 0.36% |
| CCN1CCN(c2cc3c(cc2F)c(=O)c(C(=O)O)cn3C2CC2)CC1 [Enrofloxacin] | 98.9% and 111% | 99.2% | 108% | 111% | 103% | 111% | 109% | 109% |
| O=c1cc(-c2ccc(O)cc2)oc2cc(O)c(O)c(O)c12 [Scutellarein] | 92% and 86.2% | 95% | 102% | 91.3% | 107% | 103% | 102% | 97% |
| COc1nccc(-c2c(-c3ccc(F)cc3)ncn2C2CCC(O)CC2)n1 (stereo unspecified) | 96.5% and 98.5% | 89.3% | 98.3% | 110% | 107% | 107% | 107% | 107% |
| Cc1cc(S(=O)(=O)O)c2c(C)ccc(C(C)C)cc1-2 [Sodium gualenate] | 103% | 103% | 100% | 108% | 99% | 104% | 95.2% | 106% |
| NC(C=O)C(O)C(O)C(O)CO (stereo unspecified) [Glucosamine sulfate] | 99.5% and 102% | 100% | 101% | 105% | 104% | 108% | 104% | 104% |
| CC#C[C@]1(O)CC[C@H]2[C@@H]3CCC4=CC(=O)CCC4=C3[C@@H](c3ccc(N(C)C)cc3)C[C@@]21C [Mifepristone (Mifeprex)] | 84.3% and 91.5% | 86.8% | 86.7% | 90.7% | 79.7% | 89.6% | 104% | 92.6% |
| O=C(NCc1ccncc1)C12CC3CC(C1)CC(c1ccc(Cl)cc1)(C3)C2 | 73.1% and 84.6% | 72.3% | 75.4% | 74.2% | 61% | 57.4% | 64.5% | 55.1% |

| Compound | cell viability (K562; SRSF2 genotype: SRSF2 P95H/wt) | cell viability (K562; SRSF2 genotype: SRSF2 wt/wt) | cell viability (MARIMO; SRSF2 genotype: SRSF2 P95H/wt) | cell viability (MARIMO; SRSF2 genotype: SRSF2 wt/wt) | cell viability (MOLM14; SRSF2 genotype: SRSF2 P95H/wt) | cell viability (MOLM14; SRSF2 genotype: SRSF2 wt/wt) | cell viability (OCI-AML2; SRSF2 genotype: P95H/wt) | cell viability (OCI-AML2; SRSF2 genotype: wt/wt) |
| --- | --- | --- | --- | --- | --- | --- | --- | --- |
| CONC(=O)c1ccccc1Nc1cc(Nc2cc(C)nn2C(C)C)ncc1Cl | 91.8% and 101% | 105% | 93.2% | 101% | 82.9% | 102% | 95.8% | 103% |
| OC[C@H]1O[C@@H](Oc2cc3c(O)cc(O)cc3[o+]c2-c2ccc(O)c(O)c2)[C@H](O)[C@@H](O)[C@@H]1O [Cyanidin-3-O-glucoside chloride] | 93.5% and 89% | 87.1% | 91.6% | 92.6% | 90.4% | 91.1% | 83% | 86.2% |
| CCCCCCCCCC(=O)N[C@@H](Cc1c[nH]c2ccccc12)C(=O)N[C@H](CC(N)=O)C(=O)N[C@@H](CC(=O)O)C(=O)N[C@@H]1C(=O)NCC(=O)N[C@@H](CCCN)C(=O)N[C@@H](CC(=O)O)C(=O)N[C@H](C)C(=O)N[C@@H](CC(=O)O)C(=O)NCC(=O)N[C@H](CO)C(=O)N[C@@H]([C@H](C)CC(=O)O)C(=O)N[C@@H](CC(=O)c2ccccc2N)C(=O)O[C@@H]1C [Daptomycin] | 94.1% and 95.3% | 95% | 94% | 103% | 99% | 96.5% | 96% | 103% |
| COc1ccc2c(c1)[C@]1(C[C@H]1c1ccc3c(/C=C/c4ccc(CN5C[C@@H](C)O[C@@H](C)C5)cc4)n[nH]c3c1)C(=O)N2 | 13.4% and 27.5% | 17.7% | 30.9% | 29.3% | 14.5% | 10.7% | 11.6% | 20.3% |
| COC(=O)CC1CC(c2ccc(O)cc2)=NO1 (stereo unspecified) | 113% and 102% | 104% | 102% | 112% | 77.1% | 102% | 104% | 103% |
| NS(=O)(=O)c1ccccc1 [Benzenesulfonamide] | 100% and 106% | 109% | 97.9% | 109% | 96.5% | 106% | 107% | 91.7% |
| CN(CCNCc1cn(Cc2ccc(Cl)cc2)nn1)CCNc1ccnc2cc(Cl)ccc12 | 2.31% and 5.3% | 6.48% | 28.8% | 34.4% | 2.79% | 0.55% | 0.39% | 0.68% |
| Cn1c(O)c(C2=c3ccccc3=NC2=O)c2ccccc21 [Meisoindigo] | 22.4% and 19.2% | 43.4% | 0.73% | 0.66% | 0.36% | 0.48% | 0.36% | 0.46% |
| CC(C)(C)c1cc(NC(=O)Nc2ccc(-c3cn4c(n3)sc3cc(OCCN5CCOCC5)ccc34)cc2)no1 [Quizartinib (AC220)] | 105% and 110% | 103% | 80.1% | 82.9% | 14.9% | 9.61% | 36.9% | 45.7% |
| O=C(/C=C/c1ccccc1)OCc1ccccc1 [Benzyl cinnamate] | 101% and 100% | 103% | 85.5% | 99.6% | 108% | 104% | 92.1% | 93.1% |
| OC(Cn1cncn1)(Cn1cncn1)c1ccc(F)cc1F [Fluconazole] | 112% and 99.8% | 101% | 98% | 107% | 103% | 101% | 96.9% | 95.7% |
| C[C@@H]1CN(CC(=O)Nc2ccc3c(c2)Cc2cccc(-c4cc(=O)cc(N5CCOCC5)o4)c2S3)C[C@H](C)O1 | 98.9% and 102% | 99.1% | 82.9% | 86.9% | 56.9% | 55.8% | 51.3% | 64.2% |
| CC[C@H](C)n1cc(C)c2c(C(=O)NCc3c(C)cc(C)[nH]c3=O)cc(-c3ccc(N4CCNCC4)nc3)cc21 | 78.3% and 82.1% | 78.2% | 80.9% | 94.6% | 81.6% | 81.7% | 68% | 75.4% |
| CN1CCC(=C2c3ccccc3CCc3cccnc32)CC1 [Azatadine dimaleate] | 100% and 108% | 94.1% | 92.2% | 102% | 91.9% | 100% | 88% | 99% |
| Cc1ccc(S(=O)(=O)NC(=O)NN2CC3CCCC3C2)cc1 (stereo unspecified) [Gliclazide (Diamicron)] | 95.8% and 105% | 109% | 106% | 111% | 103% | 106% | 113% | 101% |
| CC1(C)CC[C@]2(C(=O)O)[C@H](O)C[C@]3(C)C(=CC[C@@H]4[C@@]5(C)CC[C@H](O)C(C)(C)[C@@H]5CC[C@]43C)[C@H]2C1 [Echinocystic acid] | 93.8% and 87.5% | 89% | 87.1% | 99.2% | 85.1% | 90.4% | 82.8% | 94.6% |
| CC=C(C)C(=O)O [S3803 Angelic acid.cdx] | 106% and 99.5% | 103% | 106% | 108% | 104% | 100% | 103% | 108% |
| COc1ccc(-c2nc3cc(C4=NNC(=O)CC4C)ccc3[nH]2)cc1 (stereo unspecified) [Pimobendan (Vetmedin)] | 59.4% and 65.2% | 68.4% | 65.5% | 57.5% | 68% | 83.6% | 89.3% | 84.4% |
